Data: PubChem BioAssay (NCI)
The panel holds about 83,000 compounds, 20% with a hit somewhere; the sample as a whole holds those more often.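 Percent growth is the endpoint: 0 to 100 indicates growth inhibition (40 means 60% inhibition), 0 means no net growth, and negative values indicate cell death.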 Unmarked numbers belong to inactive results. Active and inactive are the calls of the source. Rule for the calls: active = growth percent below 10; inactive = the rest.

Assays:
Assay in all cases: NCI-60 one-dose screen, 48 h (100 = growth as untreated, 0 = no growth, -100 = all killed)
Conditions in all cases: 10 µM unless noted
SR leukemia = test system: SR leukemia
OVCAR-8 ovarian = test system: OVCAR-8 ovarian
OVCAR-5 ovarian = test system: OVCAR-5 ovarian
OVCAR-4 ovarian = test system: OVCAR-4 ovarian
SK-OV-3 ovarian = test system: SK-OV-3 ovarian
IGROV1 ovarian = test system: IGROV1 ovarian
OVCAR-3 ovarian = test system: OVCAR-3 ovarian
HS 578T breast = test system: HS 578T breast
NCI/ADR-RES ovarian = test system: NCI/ADR-RES ovarian
T-47D breast = test system: T-47D breast
BT-549 breast = test system: BT-549 breast
MDA-MB-435 melanoma = test system: MDA-MB-435 melanoma
SW-620 colon = test system: SW-620 colon
MCF7 breast = test system: MCF7 breast
HCT-116 colon = test system: HCT-116 colon
HCC-2998 colon = test system: HCC-2998 colon
KM12 colon = test system: KM12 colon

| SMILES | growth (SR leukemia) | growth (OVCAR-8 ovarian) | growth (OVCAR-5 ovarian) | growth (OVCAR-4 ovarian) | growth (SK-OV-3 ovarian) | growth (IGROV1 ovarian) | growth (OVCAR-3 ovarian) | growth (HS 578T breast) | growth (NCI/ADR-RES ovarian) | growth (T-47D breast) | growth (BT-549 breast) | growth (MDA-MB-435 melanoma) | growth (SW-620 colon) | growth (MCF7 breast) | growth (HCT-116 colon) | growth (HCC-2998 colon) | growth (KM12 colon) |
| --- | --- | --- | --- | --- | --- | --- | --- | --- | --- | --- | --- | --- | --- | --- | --- | --- | --- |
| CCN1C(=O)N(CC)C2C1NN=c1s/c(=C\c3ccc(Br)cc3)c(=O)n12 (stereo unspecified) | 14% | 2.86% (active) | 35.1% | 65.7% | 16.1% | 13.3% | 3.78% (active) | 54% | 5.64% (active) | 54.3% | 18.2% | -13.6% (active) | 23.1% | 1.61% (active) | 5.14% (active) | 10.2% | 6.77% (active) |
| O=C(NCCN1CCCCC1)n1cc(-c2ccncc2)c(-c2ccc(Cl)c(O)c2)n1 | 70.9% | 89.1% | 96.5% | 122% | 71.5% | 74% | 113% | 92.5% | 95.6% | 79.2% | 68.9% | 58.9% | 100% | 91% | 44.6% | 113% | 102% |
| C/C(=N\Nc1ccc([N+](=O)[O-])cn1)c1ccc(N)cc1 | 21.8% | 109% | 98.2% | 100% | 115% | 93.5% | 101% | 109% | 115% | 103% | 100% | 96.5% | 112% | 85% | 97.8% | 102% | 95.5% |
| O=C(NCCN1CCCC1)n1cc(-c2ccncc2)c(-c2cc(O)cc(Cl)c2)n1 | 49.6% | 77.8% | 113% | 118% | 86.1% | 109% | 116% | 99.6% | 101% | 98% | 111% | 57.3% | 115% | 96.2% | 75.3% | 122% | 108% |
| CC(C)(C)[Si](C)(C)OC1[C@@H](O[Si](C)(C)C(C)(C)C)[C@@H](CNC(=O)NC(=O)NC(=O)CI)O[C@H]1n1cnc2c(NC(=O)Nc3ccccc3)ncnc21 (stereo partly specified) | 2.35% (active) | -9.33% (active) | 67.3% | 42.9% | 92.6% | -65.4% (active) | -63.5% (active) | 67.4% | 4.72% (active) | 87.5% | 97.3% | 93.2% | 76.1% | 70.8% | 38.5% | 99.4% | 32.9% |
| C/C(=N\NC(=O)CSc1nc2ccccc2c(=O)n1CCc1ccc(S(N)(=O)=O)cc1)c1ccc(Br)cc1 | 51.1% | 34.6% | 111% | 71.3% | 96.4% | 100% | 128% | 90.8% | 79.1% | 91.9% | 93.9% | 78.3% | 77.3% | 80.5% | 41.2% | 90.7% | 74.1% |
| O=C(O/C(=C/c1ccccc1)C(F)(F)F)c1ccccc1 | 69.6% | 101% | 101% | 103% | 111% | 120% | 103% | 116% | 103% | 101% | 105% | 107% | 113% | 102% | 105% | 102% | 99.4% |
| CC(C)c1ccc(-c2cnc3nonc3n2)cc1 | 6.91% (active) | 36.6% | 37.6% | 59.5% | 82.4% | 54.4% | 15.6% | 77.6% | 19.9% | 42.5% | 7.62% (active) | 23.7% | 29.8% | 11.5% | 10.2% | 61.1% | 31.2% |
| CCOC(=O)C1C(=O)C=C(c2ccccc2)CC1c1sc(N(C)Cc2ccccc2)nc1Cl (stereo unspecified) | 81.4% | 89.2% | 107% | 90.7% | 87.4% | 110% | 102% | 76.2% | 94.6% | 60.4% | 96.1% | 96.2% | 90.3% | 79.9% | 80.1% | 109% | 90.9% |
| Cc1[nH]c2ccccc2c1C1=CC(=O)C=CC1=O | 12.2% | 89.3% | 103% | 85.6% | 120% | 79.6% | 36.7% | 99.7% | 77% | 28.5% | 96.9% | 38.9% | 69.2% | 55.3% | 82.4% | 98.8% | 88.2% |
| O=C(Nc1ccccc1)c1cc2ccccc2s1 | 82.1% | 96.9% | 81.7% | 60% | 99.4% | 87.3% | 105% | 98.5% | 94.4% | 38.1% | 95.9% | 109% | 101% | 46.8% | 75.8% | 48.9% | 29.8% |
| CCCCOc1nc2ccc(C)cc2cc1/C=C/C(=O)/C=C(O)/C=C/c1cc2cc(C)ccc2nc1OCCCC | 95.9% | 100% | 102% | 116% | 89.9% | 109% | 113% | 100% | 96.8% | 89.2% | 90.8% | 107% | 107% | 100% | 87.6% | 108% | 102% |
| CCCCCCCCCCCC1=NC(C)(C)CN1CC(C)O (stereo unspecified) | -61.4% (active) | 81.7% | 92.5% | 70.2% | 82.6% | 30% | 73.9% | 71.6% | 87% | 58.9% | 67.8% | -7.43% (active) | 52% | 25.8% | 22.8% | -60.8% (active) | 34% |
| CCCCOc1nc2ccccc2cc1/C=C/c1cc(/C=C/c2cc3ccccc3nc2OCCCC)n(-c2ccccc2)n1 | 98.7% | 95.9% | 102% | 109% | 92.6% | 97.9% | 107% | 87.6% | 106% | 102% | 93.2% | 108% | 101% | 99.1% | 93.1% | 119% | 103% |
| CCCCSc1ncnc2c1ncn2C1CCCCO1 (stereo unspecified) | 90.5% | 105% | 99.1% | 108% | 106% | 106% | 109% | 110% | 102% | 104% | 107% | 115% | 107% | 91.5% | 100% | 111% | 108% |
| COc1ccc(-n2c(COc3ccc(F)cc3)n[nH]c2=S)cc1 | 120% | 112% | 110% | 105% | 109% | 96.4% | 103% | 108% | 103% | 101% | 181% | 105% | 104% | 107% | 101% | 113% | 110% |
| N/N=C(\C(=N\N)c1ccccc1)c1ccccc1 | 77.2% | 104% | 102% | 77.3% | 99.4% | 96.8% | 112% | 108% | 102% | 93% | 88% | 103% | 101% | 90% | 101% | 99.8% | 105% |
| Cn1cnc([N+](=O)[O-])c1S(=O)(=O)Oc1ccccc1 | 56.1% | 100% | 103% | 112% | 101% | 85.7% | 1.83% (active) | 105% | 92% | 5.06% (active) | 100% | 101% | 56% | 84.3% | 68.4% | 101% | 100% |
